Some test systems named below: NCI-H23 lung; NCI-H226 lung; NCI-H322M lung; HOP-62 NSCLC; NCI-H460 lung; HOP-92 NSCLC; NCI-H522 lung; A549/ATCC NSCLC; 786-0 renal; COLO 205 colon; DU-145 prostate; K-562 leukemia; MALME-3M melanoma; MDA-MB-231 breast; RXF 393 renal; SF-268 CNS; SF-295 CNS; SF-539 CNS; UACC-257 melanoma; M14 melanoma.
Holding throughout (experiment): NCI-60 one-dose screen, 48 h (100 = growth as untreated, 0 = no growth, -100 = all killed)
Common to all, as to settings: 10 µM unless noted

The text below walks through data of PubChem BioAssay (NCI).

Structures are written as SMILES. Compounds without any hit were thinned out: in the full panel of roughly 83,000, 20% have a hit.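 Values shown are percent growth following 48 h exposure of cells in 96-well plates to a single concentration of compound; below 10 was considered active.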 Values without a mark were called inactive. The source made the active and inactive calls.

Turning to `Nc1c(C(=O)Nc2cccc3ncccc23)sc2nc3c(cc12)CN(Cc1ccccc1)CC3`, the growth was 67.7% in the assay on NCI-H23 lung; 77.2% in the assay with NCI-H226 lung; 83% in the assay with NCI-H322M lung; 73.1% in the assay with HOP-62 NSCLC; 84.3% in the assay on NCI-H460 lung; 74.1% with HOP-92 NSCLC. Besides, the growth is 55.8% in the assay with NCI-H522 lung; 90.3% in the assay with A549/ATCC NSCLC; 88.1% in the assay on 786-0 renal; 112% with COLO 205 colon; 93.9% with DU-145 prostate; 34.8% with K-562 leukemia. Besides, the growth in the assay with MALME-3M melanoma is 76.2%; with MDA-MB-231 breast, 75.3%; in the assay on RXF 393 renal, 80.8%; in the assay with SF-268 CNS, 84.6%; in the assay with SF-295 CNS, 67.5%; in the assay on SF-539 CNS, 88.7%. Also, the growth is 69.2% in the assay on UACC-257 melanoma and 90.1% with M14 melanoma.
As to `Clc1cccc(C2Cc3cnccc3-c3[nH]c4ccncc4c32)c1` (stereo not given), the growth in the assay on NCI-H23 lung is 35%; in the assay with NCI-H226 lung, 52.1%; in the assay on NCI-H322M lung, 73.2%; in the assay on HOP-62 NSCLC, 67.3%; in the assay with NCI-H460 lung it was 19.1%; with HOP-92 NSCLC, 39.1%. Also, the growth is 51.9% in the assay with NCI-H522 lung; 42.9% with A549/ATCC NSCLC; 59.7% with 786-0 renal; 23.4% in the assay on COLO 205 colon; 69.6% in the assay with DU-145 prostate; 23.6% with K-562 leukemia. Further, the growth in the assay on MALME-3M melanoma is 52.2%; with MDA-MB-231 breast, 44.8%; in the assay with RXF 393 renal, 69.1%; in the assay on SF-268 CNS it was 57.7%; in the assay on SF-295 CNS, 28.6%; with SF-539 CNS, 65.5%. For the same compound, the growth in the assay on UACC-257 melanoma is 29.9%; in the assay with M14 melanoma, 58.4%.
Regarding `CCOC(=O)CC1CSC(N/N=C/c2ccc(F)c(Br)c2)=N1` (stereo not given), the growth was 99.8% in the assay with NCI-H23 lung; 104% in the assay on NCI-H226 lung; 109% in the assay on NCI-H322M lung; 94.2% with HOP-62 NSCLC; 112% with NCI-H460 lung; 105% in the assay with HOP-92 NSCLC. Besides, the growth in the assay on NCI-H522 lung is 86.2%; in the assay with A549/ATCC NSCLC, 91.2%; in the assay with 786-0 renal it was 100%; in the assay on COLO 205 colon, 110%; in the assay with DU-145 prostate, 103%; in the assay with K-562 leukemia, 90.5%. Besides, the growth with MALME-3M melanoma was 101%; in the assay on MDA-MB-231 breast it was 109%; in the assay with RXF 393 renal, 111%; in the assay with SF-268 CNS it was 92.3%; with SF-295 CNS it was 96.8%; in the assay on SF-539 CNS, 106%. For the same compound, the growth was 103% in the assay on UACC-257 melanoma and 102% in the assay on M14 melanoma.
With `CCCCCCCCCCCCCCCCCCOc1ccccc1CC(=O)NCC[N+](C)(C)C`, the growth in the assay on NCI-H23 lung was 51.6%; in the assay with NCI-H226 lung, 61.6%; in the assay with NCI-H322M lung it was 66.9%; in the assay with HOP-62 NSCLC, 5.94% (active); in the assay on NCI-H460 lung, 22.5%; with HOP-92 NSCLC it was -5.43% (active). Further, the growth was 7.44% (active) in the assay with NCI-H522 lung; 40.8% in the assay on A549/ATCC NSCLC; 16.2% with 786-0 renal; -85.2% (active) in the assay on COLO 205 colon; 44.3% with DU-145 prostate; 25.9% in the assay on K-562 leukemia. Moreover, the growth was 78.8% with MALME-3M melanoma; 46.7% in the assay with MDA-MB-231 breast; -39.7% (active) in the assay on RXF 393 renal; 24.2% with SF-268 CNS; 52.1% with SF-295 CNS; 46.4% in the assay on SF-539 CNS. Further, the growth is 93.8% in the assay on UACC-257 melanoma and 33.7% in the assay on M14 melanoma.
For `CS(=O)(=O)c1ccc(-c2nc3ccccc3n2CC(=O)N/N=C/c2ccccc2)cc1`, the growth with NCI-H23 lung was 94.2%; in the assay with NCI-H226 lung it was 98.8%; in the assay with NCI-H322M lung, 95.5%; in the assay with HOP-62 NSCLC, 89%; in the assay on NCI-H460 lung it was 107%; in the assay with HOP-92 NSCLC it was 96.3%. In addition, the growth with NCI-H522 lung was 79.1%; in the assay on A549/ATCC NSCLC, 97.2%; with 786-0 renal, 97.1%; in the assay on COLO 205 colon, 104%; in the assay with DU-145 prostate, 111%; in the assay on K-562 leukemia, 92.3%. In addition, the growth with MALME-3M melanoma was 82.4%; in the assay on MDA-MB-231 breast, 97.6%; in the assay with RXF 393 renal, 116%; in the assay with SF-268 CNS it was 97.5%; in the assay with SF-295 CNS, 94.2%; in the assay with SF-539 CNS, 97.5%. Besides, the growth with UACC-257 melanoma was 98.8%; with M14 melanoma, 90.4%.
For `CN1CCN(Cc2ccc(NC(=O)c3cncc(C#Cc4cnc(N)cc4C#N)c3)cc2C(F)(F)F)CC1`, the growth with NCI-H23 lung is 15.3%; with NCI-H226 lung it was 7.61% (active); in the assay with NCI-H322M lung, 17%; in the assay with HOP-62 NSCLC, 12.1%; with NCI-H460 lung, 7.15% (active); in the assay on HOP-92 NSCLC, -5.52% (active). In addition, the growth in the assay on NCI-H522 lung is 9.51% (active); in the assay with A549/ATCC NSCLC, 19.2%; in the assay with 786-0 renal it was 24.9%; in the assay on COLO 205 colon, -31.2% (active); in the assay on DU-145 prostate, 21.1%; with K-562 leukemia it was 15.9%. In addition, the growth in the assay with MALME-3M melanoma is -4.04% (active); with MDA-MB-231 breast, 6.83% (active); in the assay on RXF 393 renal, 13.4%; in the assay on SF-268 CNS it was 23.5%; with SF-295 CNS it was 24.5%; in the assay with SF-539 CNS it was -12% (active). In addition, the growth in the assay with UACC-257 melanoma was 3.84% (active); in the assay with M14 melanoma, -23.1% (active).
Turning to `COC(=O)Cn1c2c(c3c(OC)cccc31)C(=O)c1ccccc1-2`, the growth was 91.2% in the assay on NCI-H23 lung; 91.4% with NCI-H226 lung; 113% in the assay on NCI-H322M lung; 87% in the assay on HOP-62 NSCLC; 112% with NCI-H460 lung; 70.3% in the assay with HOP-92 NSCLC. The growth is 101% in the assay on NCI-H522 lung; 100% in the assay on A549/ATCC NSCLC; 86.6% with 786-0 renal; 104% in the assay with COLO 205 colon; 104% in the assay with DU-145 prostate; 91.7% in the assay with K-562 leukemia. For the same compound, the growth with MALME-3M melanoma was 95.5%; in the assay with MDA-MB-231 breast, 98.5%; in the assay on RXF 393 renal it was 114%; with SF-268 CNS, 97%; with SF-295 CNS it was 107%; with SF-539 CNS, 101%. The values for the growth in the assay on UACC-257 melanoma and with M14 melanoma were 101% and 103%, respectively.
As for `C[C@H]1[C@H](C)CC[C@]2(C(=O)NCCNCCN)CC[C@]3(C)C(=CC[C@@H]4[C@@]5(C)CCC(=O)C(C)(C)[C@@H]5CC[C@]43C)[C@H]12`, the growth in the assay with NCI-H23 lung was 94.2%; with NCI-H226 lung it was 99.3%; in the assay on NCI-H322M lung, 85%; with HOP-62 NSCLC, 81.1%; in the assay on NCI-H460 lung, -80% (active); in the assay with HOP-92 NSCLC, 52.9%. In addition, the growth in the assay with NCI-H522 lung was 54.3%; with A549/ATCC NSCLC, 42.4%; with 786-0 renal it was 80.7%; in the assay with COLO 205 colon, -49.9% (active); with DU-145 prostate it was 51.6%; with K-562 leukemia, -9.33% (active). For the same compound, the growth in the assay with MALME-3M melanoma is 71.3%; in the assay with MDA-MB-231 breast, 52.9%; in the assay on RXF 393 renal it was 85%; in the assay on SF-268 CNS it was 72.6%; in the assay with SF-295 CNS, 102%; with SF-539 CNS, -28.3% (active). The growth with UACC-257 melanoma is 88.7%; in the assay on M14 melanoma it was 40.9%.
